TDP1 cell CPT – DT40-hTDP1 cell growth loss with CPT; chicken DT40 Tdp1-/-;hTDP1 cells + 20 nM CPT, ATP luminescence, 48 h; Potency, µM (doses to about 46.2 µM), for inactives: at the highest dose activity change, negative = growth inhibition, hits mostly inhibitors; hit rate 12% among 420,000; AID 686979; also: potency is read from the fitted curve at half-maximal effect; nearly all actives have a fitted effect of over 55% in size
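Chicken DT40 Tdp1-/- cells stably complemented with human TDP1 were seeded at 400 cells/well in medium containing 20 nM camptothecin, exposed to pin-transferred compounds, and grown at 37 °C for at least 48 hr. Viability was read as ATP luminescence.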
HT1080-NT tox – kills 2HG-producing HT-1080-NT fibrosarcoma cells; HT-1080-NT fibrosarcoma viability, CellTiter-Glo ATP luminescence, 48 h; hit rate 1.6% among 360,000; Potency, µM (top dose mostly 46.1 µM), without a hit: at the highest dose activity, negative = less viability, actives largely listed as cytotoxic;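 also: NT is the 2HG producing partner of a matched IDH1 knockdown line; potency is read from the fitted curve at half-maximal effect; 0% = DMSO-treated cells and -100% = media-only wells without cells; nearly all actives have a fitted effect of over 55% in size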
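HT-1080-NT fibrosarcoma cells (2HG-overproducing), 750 cells/well in RPMI with 5% FBS, dosed after 2 h and incubated 48 h at 37C. CellTiter-Glo luminescence normalized to DMSO and no-cell wells; concentration-response curves fitted and classed.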
IL-1B inflam inh – inflammasome signaling inhibition, IL-1 beta readout; THP-1 LPS/ATP IL-1B secretion, AlphaLISA, 16 h; stronger effect = lower value; activity change, % at 57.5 µM; hit rate 4.7% among 360,000; in the data active = activity change below about -50%; inconclusive = mostly about -30% to -49%
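THP-1 cells pretreated 1 hr with compounds (up to 57.5 uM final), then stimulated with LPS (250 ng/mL final) plus ATP (1.25 mM final); secreted IL-1B measured by AlphaLISA after 16 hr, decreased signal indicating inhibition.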
HT1080 IDH1KD tx – HT-1080 IDH1 knockdown cell toxicity (counter line); HT-1080 IDH1 knockdown viability, ATP luminescence, 48 h; Potency, µM (series often up to 46.1 µM), for the others: at the top dose activity, negative = toxicity, hits mostly cytotoxic; hit rate 2% among 360,000;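 also: potency is read from the fitted curve at half-maximal effect; 0% = DMSO wells and -100% = cell-free medium wells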
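Cytotoxicity counter-line: IDH1KD HT-1080, 48 h, CellTiter-Glo. Curves classed by r2, magnitude and activity.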
TDP1 cell noCPT – qHTS for Inhibitors of human tyrosyl-DNA phosphodiesterase 1 (TDP1): qHTS in cells in absence of CPT | DT40 Tdp1-/- hTDP1 cells, no CPT, ATP luminescence, 48 h | Potency, µM (doses to about 46.2 µM), inactives show top-dose activity change, negative = growth inhibition, hits mostly inhibitors | hit rate 15% among 420,000 | AID 686978, 2013; also: potency is read from the fitted curve at half-maximal effect; nearly all actives have a fitted effect of over 55% in size
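Camptothecin absent (DMSO only). Human TDP1-complemented DT40 knockout cells, 400 cells/well, 37 °C for minimum 48 hr; ATP measured via CellTiter-Glo, 30 min dark incubation, luminescence.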
* = called active by the depositor; u = inconclusive; x = no result given. Only some compounds are listed: those with a hit (about 19% of all), similar ones and a draw of the others. Unless noted, calls follow the shape of the dose curve; as a rule, active = well fitted curve in the direction sought with a large enough effect; inconclusive = small, poorly fitted or top-dose-only effect, or another doubt; inactive = no such curve, though single readings can be large; an effect the other way counts as inactive or inconclusive. Unless noted, % is scaled to controls: 0 for no effect and ±100 for the full control effect.

SMILES | TDP1 cell CPT | HT1080-NT tox | IL-1B inflam inh | HT1080 IDH1KD tx | TDP1 cell noCPT
CC1CCCN(CCCOc2ccc(Br)cc2Cl)C1 (stereo not drawn) | u | 16.4µM* | -90.1* | 20.6µM* | u
Cc1ccc(-c2noc(CCC(=O)NCC3CCCO3)n2)cc1 (stereo not drawn) | -10.2% | -13.5% | -0.5 | -23.5% | -9.3%
CCOC(=O)C1CCN(S(=O)(=O)c2ccc(OCC(=O)OC)cc2)CC1 | -6.7% | 15.5% | -52.8* | 0.0% | 1.2%
COc1ccc(C)cc1N(CC(=O)NC1CCCC1)C(=O)CCC(=O)Nc1cc(C)on1 | -16.1% | 0.4% | 3.2 | 0.9% | 1.8%
COc1ccc(N2C(=O)CC(N3CCC(O)(c4ccc(Br)cc4)CC3)C2=O)cc1 (stereo not drawn) | 18.4µM* | -2.8% | 28.6 | -0.8% | u
O=C(NCCCN1CCN(c2cccc(Cl)c2)CC1)c1sc2ncccc2c1-n1cccc1 | u | x | x | x | 23.1µM*
CCc1cc2c(=O)c(-c3ccc4c(c3)OCCO4)coc2cc1OC(=O)c1ccco1 | u | u | -15.0 | -30.0% | 20.6µM*
CC[C@]12c3[nH]c4cc(-c5ccco5)ccc4c3CCN1C(=O)[C@@H](CC(=O)NC(C)(C)C)C[C@@H]2C(=O)N1CCN(C(=O)c2ccco2)CC1 | 23.1µM* | -2.3% | 1.3 | -5.4% | 14.6µM*
Cc1cccc[n+]1C1C(c2ccccc2)C(C#N)=C(C(=C=[N-])C#N)NC1(O)C1CC1 (stereo not drawn) | 23.1µM* | 2.0% | -16.3 | -13.4% | u
CN1CCN(c2ccc(NC(=O)c3ccc(-c4ccc(Cl)cc4)o3)cc2)CC1 | 16.4µM* | 5.8µM* | -99.1* | 8.2µM* | 20.6µM*
COc1ccc(CN2C(=NC(=O)C3CCCO3)SC3CS(=O)(=O)CC32)cc1OC (stereo not drawn) | -9.0% | 1.0% | -11.7 | 12.0% | 16.9%
CCOC(=O)C1CCN(c2cc3c(cc2NC(=O)c2ccccc2OCC)n(C)c(=O)n3C)CC1 | 20.6µM* | 6.5% | 38.4 | 7.7% | 5.8µM*
COc1ccc(NC(=O)c2ccc(=O)[nH]c2)cc1S(=O)(=O)N1CCOCC1 | -1.5% | 0.6% | 9.2 | 8.6% | 8.8%
CC(C)NC(=O)c1ccccc1NC(=O)C1COc2ccccc2O1 (stereo not drawn) | u | -2.3% | 0.0 | -3.4% | 20.6µM*
COc1ccc(C(=O)Nc2ccccc2C(=O)Nc2ccccc2C(=O)O)cc1 | 18.4µM* | -18.3% | 30.8 | -21.5% | 23.1µM*
CNc1cc(-c2cnn(CC(C)C)c2)ncn1 | -22.9% | 20.3% | -10.7 | 11.1% | -24.5%
Cc1cc(NC(=O)CN2CCN(C/C=C/c3ccccc3)CC2)c([N+](=O)[O-])cc1C | u | -3.2% | 1.3 | -11.4% | u
O=C(Cc1ccccc1)N1CCC(c2nc(-c3ccc(F)cc3)no2)CC1 | u | -4.0% | -13.0 | -26.7% | u
CC(C)C(=O)OC/C(O)=C(\C#N)c1nc2ccccc2[nH]1 | 3.6% | 11.1% | 80.4 | 5.7% | -8.3%
Cc1sc(N)nc1-c1c(C)n(C)c2ccccc12 | u | 0.4% | -11.3 | 0.3% | -37.5%
CC(C)(C)NC(=O)C1CCN(c2nc3ccccc3nc2C(F)(F)F)CC1 | -29.0% | x | x | x | u
COc1ccc(NC(=O)CN2CCC(Cc3ccccc3)CC2)cc1S(=O)(=O)N1CCOCC1 | u | -8.7% | 1.8 | -11.6% | u
COc1ccc(C2NC(=O)NC(C)=C2C(=O)Nc2cc(C)cc(C)c2)c(OC)c1 (stereo not drawn) | -19.4% | x | x | x | -1.2%
COCCNC(=S)Nc1ccccn1 | 6.4% | 4.3% | -8.0 | 8.6% | 15.4%
COc1ccc(COc2cccc3ccc(C)nc23)cc1F | 4.9% | -3.3% | -2.5 | -19.3% | -29.6%
COc1ccc(Cl)cc1NC(=O)c1cccc(S(=O)(=O)Nc2c(C)n(C)n(-c3ccccc3)c2=O)c1 | -23.8% | -17.2% | 9.0 | -4.3% | -29.7%
CCOCCC(=O)Nc1ccc2c(c1)c(=O)n(C)n2C/C=C/c1ccccc1 | 4.61µM* | u | 72.4 | 4.11µM* | 3.26µM*
CCOC(=O)C1CN(S(C)(=O)=O)c2cc(CC(=O)OC)ccc2O1 (stereo not drawn) | 7.9% | 10.8% | -101.4* | 13.6% | 10.5%

Screening results from PubChem BioAssay.
